PubChem BioAssay (NCI)
This is part of a sample that, as a whole, favours compounds with a hit. Of some 83,000 tested, about 20% had one in any assay.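 Step 1: grow cells in 96-well plates. Step 2: add test compound at a single concentration. Step 3: incubate 48 h. Step 4: record percent growth.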 Unmarked numbers belong to inactive results. Active and inactive are the calls of the source. How the source made its calls: active means growth percent below 10; inactive means the rest.

These molecules were tested on HS 578T breast (assay: NCI-60 one-dose screen, 48 h (100 = growth as untreated, 0 = no growth, -100 = all killed)). Conditions: 10 µM unless noted.

SMILES | growth
COC(=O)c1cc(C(=O)C(Br)Br)n2c1ccc1c3ccccc3ccc12 | 44.3%
O=C(Nc1nc2ccccc2s1)Nc1ccccc1Cl | 22.7%
Oc1ccc(Cl)c(Nc2ncnc3c2cnn3CC(Cl)c2ccc(Br)cc2)c1 (centres undefined) | -17.7% (active)
ClC(Cn1ncc2c(Nc3cccc(Br)c3)nc(SCCN3CCOCC3)nc21)c1ccc(Br)cc1 (centres undefined) | -19.9% (active)
Nc1cc(-c2c[nH]c3ccc(F)cc23)nc2cc(-c3c[nH]c4ccccc34)nn12 | 20.7%
O=C1Nc2cc(-c3ccc(NS(=O)(=O)c4ccc(F)c(Cl)c4)cc3)ccc2/C1=C/c1ccc[nH]1 | 45.6%
O=C1CCC(N2C(=O)c3cccc(NCCOCCOCCOCCC(=O)NCCCC(=O)NC(c4ccc5c(c4)OCO5)c4cc(Cl)c5cccnc5c4O)c3C2=O)C(=O)C1 (centres undefined) | 64.6%
Cn1cc(-c2cc3nc(-c4c[nH]c5ccccc45)cc(N)n3n2)c2ccccc21 | -9.04% (active)
CN1C(=O)C(O)(CC(=O)c2cc3ccccc3oc2=O)c2ccccc21 (centres undefined) | 99%
COc1ccc(Nc2nnc(-c3c[nH]c4ccccc34)o2)cc1 | 81.2%
Cc1cccc(C)c1Nc1nnc(-c2c[nH]c3ccccc23)o1 | 95.9%
Cc1ccc(O)cc1Nc1nc(SCCN2CCOCC2)nc2c1cnn2CC(Cl)c1ccc(Br)cc1 (centres undefined) | -25.8% (active)
Fc1ccccc1CNc1nc(SCCN2CCOCC2)nc2c1cnn2CC(Cl)c1ccc(Br)cc1 (centres undefined) | 17%
COC(=O)c1cc(C(=O)CBr)n2c1ccc1c3ccccc3ccc12 | 61%
Oc1ccc(F)c(Nc2nc(SCCN3CCOCC3)nc3c2cnn3CC(Cl)c2ccc(Br)cc2)c1 (centres undefined) | -23.9% (active)
COC(=O)c1c(C(=O)OC)c2ccc3c4ccccc4ccc3n2c1C(=O)C(C)Br (centres undefined) | 65.6%
Cc1nn(-c2ccccc2)c2nc(C)n(C(=O)N/N=C/c3cccc([N+](=O)[O-])c3)c(=O)c12 | 91.2%
COc1c2c(c(Br)c3c1C(CCc1ccccc1)N(C)CC3)OCO2 (centres undefined) | 61.4%
COc1ccc2[nH]cc(-c3cc(N)n4nc(-c5c[nH]c6ccccc56)cc4n3)c2c1 | 37.2%
CC(C)(C)C(=O)C1CC(C#N)=C2C=Cc3c(ccc4ccccc34)N21 (centres undefined) | 30.6%
Oc1ccc(Cl)c(Nc2nc(SCCN3CCOCC3)nc3c2cnn3CC(Cl)c2ccc(Br)cc2)c1 (centres undefined) | -15.5% (active)
Fc1ccc(F)c(CNc2nc(SCCN3CCOCC3)nc3c2cnn3CC(Cl)c2ccc(Br)cc2)c1 (centres undefined) | 23.4%
CN1CCN(C(=O)Oc2cc3c(c4ccccc24)[C@H](CCl)CN3C(=O)c2cc3cc(OCCCN4CCC4)ccc3[nH]2)[C@H]2CSSC[C@H]21 | -7.11% (active)
Nc1nc(-c2ccccc2)c(N=Nc2ccc(Cl)cc2Cl)s1 | -28.2% (active)
